Bioassay records: PubChem, National Center for Advancing Translational Sciences (NCATS)
A selection: hits, their analogues and other compounds. The true share with any hit is near 12%.
Sm TGR inh – S. mansoni TGR enzyme inhibition. Q962Y6. AID 485364. Potency, µM (highest dose often 114 µM), for inactives: top-dose activity change, negative = inhibition, hits mostly inhibitors. purified TGR, DTNB reduction, TNB absorbance 405 nm. 360,000 compounds, 3% hits; active means well fitted inhibition curve with a large enough effect; inconclusive means small, poorly fitted or top-dose-only effect; inactive means no such curve, though single readings can be large or run the other way; further: potency means the concentration at half of the fitted maximal effect; on the % scale 0 is the no-effect control and ±100 the full control effect; nearly all actives have a fitted effect of over 60% in size
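Kinetic colorimetric format: TGR-catalysed, NADPH-driven DTNB reduction monitored via TNB absorbance. Enzyme dispensed at 20 nM; compound exposure 15 min at room temperature before reaction start.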
Shiga toxin inh – blocks Shiga toxin action in Vero cells. 290,000 compounds, 9.2% hits. Vero cells, Shiga toxin protein synthesis inhibition reporter. inhibition, % at 38.7 µM; in the data active means inhibition mostly above about 28%, no sharp cut-off; inactive means mostly below about 43%; further: 0% is about no effect
FMDV antiviral – blocks foot and mouth disease virus; FMDV antiviral cell-based qHTS; Potency, µM (doses to about 57.9 µM), for inactives: at the highest dose activity change, negative = inhibition, actives largely listed as inhibitors; 410,000 compounds, 1.2% hits; AID 1159524; calls by dose curve; tested in HEK293T cells; further: read-out not given here; potency means the concentration at half of the fitted maximal effect; on the % scale 0 is the no-effect control and ±100 the full control effect; nearly all actives have a fitted effect of over 45% in size
CHX counter – counter-screen hit for Shiga toxin inhibitors, cycloheximide; cell reporter, cycloheximide protein synthesis inhibition counterscreen; 300,000 compounds, 12% hits; max response, %; in the data active means max response mostly above about 13%, no sharp cut-off; inactive means mostly below about 14%; further: read at 38.3 µM for the half of the compounds with a filed dose; 0% is about no effect
Numbers without * were called inactive; i = inactive; ? = inconclusive; / = no result given; + = active, no number; ! = not active in a repeat.

SMILES | Sm TGR inh | Shiga toxin inh | FMDV antiviral | CHX counter
N#Cc1cccc(NC(=O)COC(=O)c2ccccc2Sc2ccccc2C#N)c1 | 5.2% | 2.5 | -17.2% | 0.5
Cc1ccc(NC(=O)C(=O)c2cc(C)n(-c3ccc(F)cc3)c2C)cc1C | -7.7% | / | 6.8% | /
COc1ccc(-c2ccc(SCC(=O)N3CC(=O)Nc4ccccc43)nn2)cc1 | 27.7% | 35.0* | 17.9% | 21.2*
CCOC(=O)c1ccc(C(=O)OCC)nc1 | 6.5% | 35.3* | 44.7% | 16.3*
CCOC(=O)c1ccc(CC(=O)c2oc3cc(O)ccc3c2C)o1 | 28.2µM* | -2.6 | / | -1.8
Cc1cc(C)n(-c2nc3ccccc3s2)n1 | 15.1% | 108.9* | 0.0% | 56.4*
Cc1cc(C(=O)COC(=O)C23CC4CC(CC(O)(C4)C2)C3)c(C)n1-c1c(C)n(C)n(-c2ccccc2)c1=O | 1.2% | -10.8 | 5.5% | -2.4
COc1cccc(CNC(=O)c2ccc3c(c2)nc2n3CCOC2)c1OC | 3.6% | / | -3.9% | /
CN(Cc1ccsc1)C(=O)Cn1cc(Br)ccc1=O | -9.4% | 77.6* | 15.7% | 28.9*
CC(=O)c1sc(NC(=O)c2cccnc2Cl)nc1C | -0.3% | -4.2 | 34.1% | 13.0
O=c1c2oc3ccccc3c2n(Cc2ccccc2Cl)c(=O)n1Cc1ccco1 | -27.2% | / | -9.6% | /
O=C(Nc1cccc(F)c1)N1CC=C(c2ccc(Cl)cc2)CC1 | -15.0% | 75.1* | 20.7% | 45.8*
Cc1ccccc1C(=O)c1cccn1CC(=O)NCc1ccccc1Cl | -5.0% | 49.6* | 36.7% | 21.6*
COc1ccc(NC(=O)NC(C)c2c(-n3cccc3)sc3c2CCN(C)C3)c(OC)c1 (stereo not drawn) | -1.8% | / | 4.2% | /
COc1ccc(-c2c3c(=O)n(C)c(=O)n(C)c3cn2-c2cccc(N)c2)cc1 | -16.1% | / | -17.5% | /
N#Cc1ccc2c(c1)NC(=O)C1CCCN21 (stereo not drawn) | 20µM* | 10.5 | -6.7% | -0.9
CCCS(=O)(=O)c1c(S(=O)(=O)CCC)c2c(C)cccn2c1C(=O)OC | 10µM* | -8.7 | / | -3.4
O=C(OCCCc1cc2ccccc2c(=O)o1)c1ccc(F)cc1 | 35.5µM* | / | -20.0% | /
Cc1cc(C)cc(OCC(=O)NCC2CCCO2)c1 (stereo not drawn) | 18.8% | 100.4* | / | 23.5*
Cc1nnc(N2CCN(C(=O)Nc3cc(F)ccc3F)CC2)c2nn(-c3ccc(Cl)cc3)c(C)c12 | -0.8% | / | ? | /
Fc1ccc(-c2cnc(-c3cccs3)o2)cc1 | 2.8% | 134.5* | 61.8% | 42.0*
CCCN1CCN(c2cc3c(cc2F)c(=O)c(S(=O)(=O)c2ccc(CC)cc2)cn3CC)CC1 | 1.2% | / | 1.3% | /
CC(C)(C)c1cc(C(=O)N2CCc3ccccc3C2)ccn1 | -27.7% | 3.2 | 0.7% | 13.2
COc1ccc(-c2cc(=O)c3ccccc3[nH]2)cc1 | -1.1% | 7.2 | 21.6% | 18.0
COc1ccccc1CCC(=O)Nc1ccc(C)cc1Cl | -0.4% | 90.0* | 2.7% | 54.7*
SMILES | Sm TGR inh | Shiga toxin inh | FMDV antiviral | CHX counter
Nc1nc2ccc(C(=O)Nc3ccc(N4CCOCC4)cc3)cc2s1 | / | / | -6.1% | /
CCOc1cc(NS(=O)(=O)c2ccccc2)c(OCC)cc1NC(=O)c1ccco1 | 31.6µM* | -14.3 | -15.3% | 0.8
CC(C)(C)c1ccc(C(=O)NC(=S)Nc2sc3c(c2C#N)CCC3)cc1 | -1.7% | 18.4* | -25.4% | 12.2*
CCc1cnc2c(c1SCC(=O)NCc1ccc(F)cc1)c(=O)n(C)c(=O)n2C | 49.7% | / | -3.4% | /
Cc1ccccc1Nc1c(-c2ccccn2)nc2c(C)cccn12 | -0.8% | 24.3 | 0.0% | -0.6
Cc1cc(Cl)ccc1OCC(=O)N/N=C1\CCCc2ccccc21 | 13.2% | 8.2 | -2.7% | -0.4
CCOC(=O)c1ccc(N)cc1 | -5.0% | / | -0.1% | /
Cc1ccc(C)c(/C(O)=C2/C(=O)C(=O)N(CCN3CCOCC3)C2c2ccco2)c1 (stereo not drawn) | 20µM* | 64.7 | 6.6% | 5.6
NS(=O)(=O)c1ccc(CCNc2nn3c(-c4cccc(OC(F)(F)F)c4)cnc3s2)cc1 | / | / | 22.4µM* | /
COc1ccc(N2CCN(C(=O)c3cc4c(=O)n(Cc5cccs5)ccc4nc3C)CC2)cc1 | -7.0% | / | -18.3% | /
Cc1cccc(C(=O)O/N=C2\CCSc3ccc(C)cc32)c1 | 2.5% | -7.3 | 14.6% | -2.6
COc1ccc(NC(=O)Cc2csc(COc3cccc(C)c3)n2)c(OC)c1 | 2.1% | / | -3.6% | /
COc1ccc(C(=O)Nc2nc(C)c(C(=O)N(C)C)s2)cc1OC | -1.6% | 16.2 | 49.0% | 30.0*
Cc1ccc2c(c1)COc1c3ccc(C(=O)NCCO)cc3nn1-2 | 7.4% | 73.8* | 47.8% | 61.2*
CCOc1ccc(-c2nc(-c3ccccc3)no2)cc1OCC | -24.1% | 70.4* | 45.6% | 29.2*
Cc1cc(O)c(C(c2ccccc2)N2CCC(C)CC2)c(=O)n1Cc1ccco1 (stereo not drawn) | 28.2µM* | / | -14.1% | /
Oc1cccc(NC(=S)Nc2ccccc2)c1 | 15.8µM* | -6.1 | 16.8% | 6.8
Cc1cc(=O)[nH]c(NN=Cc2c(Cl)cccc2Cl)n1 | / | / | -23.1% | /
O=C(Nc1ccccc1)C(Cl)C(=O)c1ccccc1 (stereo not drawn) | -25.8% | / | 68.2% | 36.1*
CCOC(=O)C1(Cc2ccccc2Cl)CCN(C(=O)CN2CCOC2=O)CC1 | -23.6% | 74.7* | 19.6% | 42.6*
Fc1ccc(N2CCN(c3ncnc4c3nc3n4CCCCC3)CC2)cc1 | -2.1% | / | 25.1µM* | /
CCOC(=O)c1c(NC(=O)CSc2nc(-c3ccc(OC)cc3)cc(C(F)(F)F)n2)sc(C)c1C | 5.2% | / | -21.7% | /
C=C1c2ccccc2O[C@H](C(=O)OCC)C1OC (mixture of isomers) | / | i | / | -0.7
COc1ccc(CNC(=O)CCc2c(C)nn(-c3ccc(N4CCCC4)nn3)c2C)c(OC)c1 | 4.9% | / | -1.4% | /
COc1ccc2c(c1)c(CC(=O)Nc1ccc(C(C)=O)cc1)c(C)n2C(=O)c1ccc(Cl)cc1 | 8.0% | 83.1*! | 18.2% | 47.4*
SMILES | Sm TGR inh | Shiga toxin inh | FMDV antiviral | CHX counter
CCn1c(C)nc2cc(C#N)ccc21 | 43.6% | 0.9 | 9.4% | 4.6
O=C(CNS(=O)(=O)c1cccs1)N1CCN(c2ccccc2F)CC1 | 10.0% | 71.3* | 50.3% | 35.1*
COc1ccc2c(c1)c(CC(=O)Nc1c(C)cccc1C)c(C)n2C(=O)c1ccc(Cl)cc1 | 6.2% | / | ? | /
Nc1ccc2oc(-c3ccccc3Br)nc2c1 | -8.4% | / | -19.2% | /
Cn1c(=O)c2[nH]c(COc3ccc(C(C)(C)C)cc3)nc2n(C)c1=O | 12.4% | -2.0 | 20µM* | -1.1
COc1cc(OC)c(OC)cc1CN1CCCC(c2[nH]ncc2-c2cccc(C(F)(F)F)c2)C1 (stereo not drawn) | / | / | -6.6% | /
COc1cccc(OC)c1C1=Nn2c(nnc2-c2ccccc2C)SC1 | / | 6.5 | / | 7.3
O=C(CSc1nnc(CNC(=O)c2cccc(F)c2)n1-c1ccccc1)Nc1ccccc1F | 4.7% | / | -12.3% | /
CCCCN(CCCNC(=O)CN1N=C(c2ccccc2)CCC1=O)c1ccccc1 | 12.5% | / | -10.1% | /
CCc1nn(CC(=O)N2CCN(c3cccc(C)c3C)CC2)c(=O)c2cc3sccc3n12 | -2.4% | / | -17.1% | /
CC(/C=C/c1cccs1)=C\C(=O)O | 3.9% | 70.1 | ? | 4.7
O=C(OCc1nc2ccccc2s1)C1CCN(C2=NS(=O)(=O)c3ccccc32)CC1 | 3.9% | 60.4* | 57.7% | 61.4*
